Assay outcomes deposited in PubChem by Bradner/Qi Labs at DFCI.
CBX7 AlphaScr: blocks human CBX7 binding to H3K27me3 peptide. O95931. 66,000 tested, 1.1% active. AlphaScreen His6-CBX7 / biotin-H3K27me3 peptide binding; active compounds read low. normalised signal (fraction of DMSO) (no concentration beside the values). AID 1224903; in the data active means normalised signal below about 0.5
Target sequence (O95931 whole entry, looked up): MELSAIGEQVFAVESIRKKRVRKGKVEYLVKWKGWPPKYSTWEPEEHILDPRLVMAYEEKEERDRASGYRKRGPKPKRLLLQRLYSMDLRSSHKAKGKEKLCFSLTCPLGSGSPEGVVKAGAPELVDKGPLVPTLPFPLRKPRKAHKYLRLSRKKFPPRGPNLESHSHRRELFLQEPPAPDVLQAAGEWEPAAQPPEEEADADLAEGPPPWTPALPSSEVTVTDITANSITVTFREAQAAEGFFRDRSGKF
Of the large screens only hits and unclear results are named; the others gave an inactive call; ! = a repeat was not active. Only a selection was taken, and hits are over-represented in it overall.

COc1ccc(NC(=O)CSc2nccn2-c2ccc(OC)cc2)cc1	none
c1cncc(-c2nnc3ccc4ccccc4n23)c1	CBX7 AlphaScr 0.361
Cc1ccc(OCc2nc(C#N)c(N3CC(C)CC(C)C3)o2)cc1 (stereo not given)	none
CCC(=O)Nc1nc(C)c(-c2csc(Nc3ncccn3)n2)s1	none
CCN(c1cccc(C)c1)S(=O)(=O)c1ccc2c(c1)CCC(=O)N2	none
COc1ccccc1CNS(=O)(=O)c1ccc2[nH]cc(C(=O)O)c(=O)c2c1	none
COc1ccc(Nc2nc(-c3ccc(C)cc3)c(CC(=O)O)s2)cc1	none
COc1ccc(-c2cn(-c3ccc(Cl)cc3)c(SCC(=O)Nc3ccc(F)cc3)n2)cc1OC	CBX7 AlphaScr 0.447
Cc1nc(C)c(-c2csc(Nc3ccc(N(C)C)cc3)n2)s1	CBX7 AlphaScr 0.0536
CCOc1ccc(CN(C)CCc2ccccn2)cc1	CBX7 AlphaScr 0.471
CCCCn1c(C2CC(=O)N(c3cccc(C)c3C)C2)nc2ccccc21 (stereo not given)	none
CCOc1ccccc1CNC(=O)c1cc(=O)[nH]c2ccc(S(=O)(=O)N3CCCC3)cc12	none
Cc1cccc(NC(=O)C(CC(C)C)NS(=O)(=O)c2ccc3nc(C)sc3c2)c1 (stereo not given)	none
CCCCN(CC)S(=O)(=O)c1ccc(C(=O)Nc2c(C(=O)OCC)oc3ccccc23)cc1	none
COc1cc(S(=O)(=O)NCCc2c(C)[nH]c3c(Cl)cccc23)c(C)cc1C	none
Cc1ccc(NC(=O)Nc2ccc(Cl)cc2)nc1	none
O=C(NCc1ccc2c(c1)OCO2)[C@H](Cc1ccccc1)N1Cc2ccccc2C1=O	CBX7 AlphaScr 0.44
CCN(Cc1ccccc1)S(=O)(=O)c1ccc(C(=O)Nc2nnc(COC)o2)cc1	none
COc1cc(OC)cc(-c2nc(-c3ccccc3)c(-c3ccc(Cl)cc3)[nH]2)c1	none
Cc1ccc(C(=O)NCCc2cc3c(C)ccc(C)c3[nH]c2=O)cc1	none
COc1cc(Nc2nc(-c3ccc(CC(C)C)cc3)cs2)c(OC)cc1Cl	CBX7 AlphaScr 0.48
CCC(=O)Nc1nc(C)c(-c2csc(Nc3ccc(OC)cc3)n2)s1	CBX7 AlphaScr 0.5
Cc1nc2c(C(=O)NC3CC3)c[nH]n2c(=O)c1Cc1ccccc1F	none
Cc1nc2c(C(=O)NCc3ccc4c(c3)OCO4)cnn2c(C)c1Cc1ccc(Cl)cc1	none
Cc1ccc(Nc2c(-c3ccccc3)nc3ccc(C)cn23)cc1	none
CCC(CC)C(=O)Nc1c(-c2ccc(OC)cc2)nc2cc(C)ccn12	none
Cc1ccc(Nc2c(-c3ccc(O)cc3)nc3ncccn23)cc1	none
Cc1ccc(Nc2cc(C(=O)O)c3ccccc3n2)cc1C	none
Cc1ccc(OCc2nc(C#N)c(N3CCCCCC3)o2)cc1	CBX7 AlphaScr 0.398
O=C(NCc1ccccn1)c1ccc2c(c1)ncn2C1CCCC1	none
O=C(Nc1nnc(-c2ccc(Cl)s2)o1)c1ccc(S(=O)(=O)N2CCOCC2)cc1	CBX7 AlphaScr 0.0063
O=C1CC(NCCN2CCOCC2)C(=O)N1c1ccc(Br)cc1 (stereo not given)	CBX7 AlphaScr 0.46
CCc1ccc(NC(=O)N(C2CCCCCC2)C2CCN(C(C)=O)CC2)cc1	none
Cc1ccc(Nc2c(-c3ccsc3)nc3cccc(C)n23)cc1	none
CCN1CCN(C(=O)CC(C(=O)N2CCc3ccccc32)n2ccnc2)CC1 (stereo not given)	none
COc1ccc(-n2ccnc2SCC(=O)Nc2cc(Cl)ccc2OC)cc1	none
Cc1nc(SCC(=O)Nc2c(Cl)cccc2Cl)c2cc(-c3ccccc3)sc2n1	none
Cc1ccc(Nc2nc(-c3c(C)nc4cc(C)ccn34)cs2)c(C)c1	CBX7 AlphaScr 0.416!
Cc1ccccc1Cc1c(C)nc2nc(SCC(=O)NCc3ccc4c(c3)OCO4)nn2c1C	none
CCCCN(CCCC)S(=O)(=O)c1ccc(C(=O)Nc2nnc(C3CC3)o2)cc1	CBX7 AlphaScr 0.045
COCCN(CCOC)S(=O)(=O)c1ccc(C(=O)Nc2nnc(C3CC3)o2)cc1	none
O=S1(=O)N=C(Nc2ccc(Cl)c(Cl)c2)c2ccccc21	none
Cc1cccc(C)c1NC(=O)C(c1ccccc1)N1CCc2ccccc21 (stereo not given)	none
CC(C)c1ccc(NC(=O)C(c2ccc3c(c2)OCO3)N2CCc3ccccc32)cc1 (stereo not given)	none
O=C(NCCCN1CCCC1)C1CCN(c2nnc(-n3cccc3)s2)CC1	none
CC(C)(C)c1ccc2c(c1)N(CC(=O)NCCc1ccccc1)C(=O)CO2	CBX7 AlphaScr 0.407
COc1ccc(CCC(=O)Nc2ccc3nc(N4CCCCC4)cc(C)c3c2)cc1	none
CC1CCC(NC(=O)Cn2nc(-c3ccccc3)c3cc(Cl)ccc32)CC1 (stereo not given)	none
Cc1ccn2c(-c3csc(Nc4ccccc4C)n3)c(C)nc2c1	none
O=C(Cn1nc(-c2ccc(Cl)cc2)ccc1=O)NCCCN1CCCC1=O	none
COc1ccc(Cl)cc1NC(=O)CSc1nccn1-c1ccc(F)cc1	CBX7 AlphaScr 0.4
CCCCN1C(=O)C(O)(CC(=O)c2ccc(C)cc2)c2cc(Br)ccc21 (stereo not given)	none
O=C(CCCN1C(=O)c2cccnc2C1=O)N1CCN(c2ccccc2F)CC1	CBX7 AlphaScr 0.34
Cc1cc(C)cc(-n2cnc3cc(C(=O)NC4CCCCC4C)ccc32)c1 (stereo not given)	none
CCN(CC)CCCNc1nnc(Cc2cccnc2)c2ccccc12	none
CCN(CCCNS(=O)(=O)c1ccc2c(c1)CCN2C(=O)C1CCC1)c1ccccc1	none
CCc1ccccc1NC(=O)CCCN1C(=O)c2cccnc2C1=O	none
Cc1cc(C)cc(-c2nc(-c3ccccn3)no2)c1	none
COc1ccc(-c2[nH]c(-c3cc(OC)c4c(c3)OCO4)nc2-c2ccccc2)cc1	none
Cc1cc(Nc2ccc(Cl)c(C(F)(F)F)c2)n2ncnc2n1	none
Cc1cc(NC(=O)CSc2nc(NCc3ccc(Cl)cc3)c3ccccc3n2)n[nH]1	none
CCOc1ccc(-c2cc(C(=O)N3CCCCCC3)c3ccccc3n2)cc1	none
Cc1ccc(OCC(O)Cn2cnc3cc(C)c(C)cc32)cc1 (stereo not given)	CBX7 AlphaScr 0.0722
Cc1ccc(Nc2nc(-c3c(C)nc4sccn34)cs2)cc1	none
CCc1nnc(NC(=O)c2ccc(S(=O)(=O)N(CC)c3ccccc3)cc2)o1	CBX7 AlphaScr 0.0735
O=C(CCc1ccccc1)Nc1c2c(nn1-c1cccc(Cl)c1)CS(=O)(=O)C2	none
O=C(Nc1nnc(C2CCCCC2)s1)c1ccc2c(c1)OCO2	none
O=C(NCc1ccc(F)cc1)[C@H](Cc1ccccc1)N1Cc2ccccc2C1=O	none
COc1ccc(NC(=O)CSc2nccn2-c2ccc(Cl)cc2)c(OC)c1	CBX7 AlphaScr 0.488
COc1ccc(-c2cn(-c3ccccc3)c(SCC(=O)Nc3ccc(F)cc3)n2)cc1OC	none
Cc1nc(Nc2cccc(C(F)(F)F)c2)c2c(C)c(C)sc2n1	CBX7 AlphaScr 0.45
Cc1cc2ncn(CC(O)COc3ccc(C(=O)O)cc3)c2cc1C (stereo not given)	none
O=c1c2ccccc2nc(SCc2cccc(Cl)c2)n1Cc1ccc2c(c1)OCO2	none
Fc1cccc(Cl)c1Cc1noc(-c2cccc(Br)c2)n1	none
COc1ccc(-c2noc(CCC(=O)NCCN3CCN(c4cccc(Cl)c4)CC3)n2)cc1	none
Cc1noc(C)c1S(=O)(=O)Nc1ccc(F)cc1	none
CC(C)CCNC(=O)C(C)C1Sc2ccccc2N(Cc2ccc(F)cc2Cl)C1=O (stereo not given)	none
COc1ccccc1CNc1ccc2c(c1)nc(C)n2C	none
CCC(=O)N1CCc2cc(S(=O)(=O)Nc3cc(Cl)ccc3OC)ccc21	none
CC(=O)Nc1nc(C)c(-c2csc(Nc3ccc(Cl)cc3)n2)s1	none
Cc1ccc(OCCCn2cnc3cc(C)c(C)cc32)cc1	none
Cc1nc2ccccn2c1-c1csc(Nc2ccc(Br)cc2)n1	none
CCCCOc1ccc(C(O)(CCC)CCN2CCOCC2)cc1 (stereo not given)	none
Cc1ccc(NC(=O)C2CCN(S(=O)(=O)c3cccs3)CC2)cc1F	none
